Source: PubChem BioAssay (NCATS)
Inconclusive results are not listed. Activity calls are given as the source filed them. Calls follow the shape of the dose curve; as a rule, active = well fitted curve in the direction sought with a large enough effect; inconclusive = small, poorly fitted or top-dose-only effect, or another doubt; inactive = no such curve, though single readings can be large; an effect the other way counts as inactive or inconclusive.

Key:
TAB109 = assay: qHTS profiling for inhibitors of Plasmodium falciparum proliferation (AID 504749);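 also: 0% = DMSO vehicle and full inhibition = artemisinin control; nearly all actives have a fitted effect of over 60% in size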; settings: P. falciparum in erythrocytes, SYBR Green DNA, 72 h; series mostly up to 28.7 µM
In short: (§1)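 Each compound contacts P. falciparum-infected red blood cells for 72 h at 37 C; lysis buffer (Tris, EDTA, saponin, Triton X, SYBR Green I) is added and fluorescence measured next morning; values normalized to controls.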

TAB113 = assay: as above; settings: P. falciparum in erythrocytes, SYBR Green DNA, 72 h; series mostly up to 28.7 µM
In short: as §1

TAB165 = assay: as above; settings: P. falciparum in erythrocytes, SYBR Green DNA, 72 h; series mostly up to 28.7 µM
In short: as §1

W2 = assay: as above; settings: P. falciparum in erythrocytes, SYBR Green DNA, 72 h; series mostly up to 28.7 µM
In short: as §1

CRL-7250 = normal cell line; assay: Cytotoxic Profiling of Annotated Libraries Using Quantitative High-Throughput Screening (AID 1296008); settings: Five cell lines viability, CellTiter-Glo ATP luminescence, 48-72 h; max response: active compounds read low; also: nearly all actives have a fitted effect of over 60% in size; as to max response: % is scaled to controls: 0 for no effect and ±100 for the full control effect
In short: (§2)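 Cells exposed to compounds for 48 or 72 hr at 37 degrees Celsius. Viability read as ATP-coupled luminescence with CellTiter-Glo after 10 min at room temperature.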

HaCat [1] = assay: as above; settings: Five cell lines viability, CellTiter-Glo ATP luminescence, 48-72 h; max response: active compounds read low
In short: as §2

KB-3-1 = assay: as above; settings: Five cell lines viability, CellTiter-Glo ATP luminescence, 48-72 h; max response: active compounds read low
In short: as §2

NIH3T3 [2] = assay: as above; settings: Five cell lines viability, CellTiter-Glo ATP luminescence, 48-72 h; max response: active compounds read low
In short: as §2

HACAT [3] = assay: qHTS assay to identify novel small-molecules to repurpose for Merkel cell carcinoma treatment (AID 1296009); settings: MCC and control cell lines, CellTiter-Glo viability, 72 h; at 44.8 µM (top of the series) unless noted; also: nearly all actives have a fitted effect of over 60% in size
In short: (§3)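 Dose-response viability screen; 72 hr exposure at 37 degree celsius; CellTiter-Glo added, 10 min room temperature, luminescence read; RLUs scaled between no-cell and DMSO wells.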

C33A = assay: Primary qHTS to identify gynecologic anti-cancer compounds using libraries of approved drugs and bioactive compounds (AID 1345084); settings: Gynecologic cancer cell panel viability, ATPlite luminescence, 48 h; series mostly up to 57.5 µM; also: % is scaled to controls: 0 for no effect and ±100 for the full control effect; nearly all actives have a fitted effect of over 55% in size
In short: (§4)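 Cell viability after 48 h drug treatment, ATPlite luminescence readout; five doses.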

CAOV3 = assay: as above; settings: Gynecologic cancer cell panel viability, ATPlite luminescence, 48 h; series mostly up to 57.5 µM
In short: as §4

CASKI = assay: as above; settings: Gynecologic cancer cell panel viability, ATPlite luminescence, 48 h; series mostly up to 57.5 µM
In short: as §4

Es-2 = assay: as above; settings: Gynecologic cancer cell panel viability, ATPlite luminescence, 48 h; series mostly up to 57.5 µM
In short: as §4

HeLa = assay: as above; settings: Gynecologic cancer cell panel viability, ATPlite luminescence, 48 h; series mostly up to 57.5 µM
In short: as §4

Hek293T = assay: as above; settings: Gynecologic cancer cell panel viability, ATPlite luminescence, 48 h, control line for the selectivity index; series mostly up to 57.5 µM
In short: as §4

JEG-3 = assay: as above; settings: Gynecologic cancer cell panel viability, ATPlite luminescence, 48 h; series mostly up to 57.5 µM
In short: as §4

OV90 = assay: as above; settings: Gynecologic cancer cell panel viability, ATPlite luminescence, 48 h; series mostly up to 57.5 µM
In short: as §4

NIH3T3 [4] = assay: qHTS assay to identify novel small-molecules to repurpose for Merkel cell carcinoma treatment (AID 1296009); settings: MCC and control cell lines, CellTiter-Glo viability, 72 h; at 44.8 µM (top of the series) unless noted; also: nearly all actives have a fitted effect of over 60% in size
In short: as §3

CCc1cccc2c3c([nH]c12)[C@@](CC)(CC(=O)O)OCC3
inactive: outcome (TAB109) | outcome (TAB113) | outcome (TAB165) | outcome (W2) | max response (CRL-7250) 0.605% | outcome (HaCat [1]) | outcome (KB-3-1) | max response (NIH3T3 [2]) 1.91% | outcome (HACAT [3]) | Potency (C33A) | Potency (CAOV3) | outcome (CASKI) | Potency (Es-2) | Potency (HeLa) | Potency (Hek293T) | Potency (JEG-3) | Potency (OV90)

CC1=C2CC(O)(C(C)(C)O)C(O[C@@H]3O[C@H](CO)[C@@H](O)[C@H](O)[C@H]3O)CC(C)C2CC1=O (stereo partly drawn)
inactive: max response (CRL-7250) 2.9% | outcome (HaCat [1]) | max response (KB-3-1) 7.73% | outcome (NIH3T3 [2]) | outcome (HACAT [3]) inactive [at 17.4 µM] | outcome (NIH3T3 [4]) inactive [at 17.4 µM] | Potency (C33A) | Potency (CAOV3) | outcome (CASKI) | Potency (Es-2) | Potency (HeLa) | Potency (Hek293T) | Potency (JEG-3) | Potency (OV90)

CCOc1ccc(-c2cc(NC(=O)c3c(F)cccc3F)c(C(=O)O)s2)cc1
inactive: max response (CRL-7250) -4.12% | outcome (HaCat [1]) | max response (KB-3-1) -17.4% | max response (NIH3T3 [2]) -24.8% | outcome (HACAT [3]) | Potency (C33A) | Potency (CAOV3) | outcome (CASKI) | Potency (Es-2) | Potency (HeLa) | Potency (Hek293T) | Potency (JEG-3) | Potency (OV90)

COc1ccc(CC(=O)NCc2ccccc2-c2ccccc2C(=O)NCCc2cccnc2)cc1
inactive: max response (CRL-7250) -3.16% | outcome (HaCat [1]) | max response (KB-3-1) -4.64% | outcome (NIH3T3 [2]) | outcome (HACAT [3]) | outcome (NIH3T3 [4]) | Potency (C33A) | Potency (CAOV3) | outcome (CASKI) | Potency (Es-2) | Potency (HeLa) | Potency (Hek293T) | Potency (JEG-3) | Potency (OV90)

NC(Cc1c[nH]c2ccc(O)cc12)C(=O)O (stereo not drawn)
inactive: max response (CRL-7250) -7.16% | max response (HaCat [1]) 0.887% | outcome (KB-3-1) | outcome (NIH3T3 [2]) | outcome (NIH3T3 [4]) | Potency (C33A) | Potency (CAOV3) | outcome (CASKI) | Potency (Es-2) | Potency (HeLa) | Potency (Hek293T) | Potency (JEG-3) | Potency (OV90)

COc1ccc(NC(=O)c2ccc(-c3ccc(C(N)=O)cc3C)cc2)cc1N1CCN(C)CC1
inactive: max response (CRL-7250) -5.67% | outcome (HaCat [1]) | max response (KB-3-1) 1.64% | max response (NIH3T3 [2]) 4.28% | outcome (HACAT [3]) | Potency (C33A) | Potency (CAOV3) | outcome (CASKI) | Potency (Es-2) | Potency (HeLa) | Potency (Hek293T) | Potency (JEG-3) | Potency (OV90)

C=C1[C@@H]2CC[C@@]3(C)[C@H](c4ccoc4)OC(=O)C[C@]13O[C@H]1CC(=O)C(C)(C)[C@H](C(O)C(=O)OC)[C@]12C (stereo partly drawn)
inactive: max response (CRL-7250) -0.794% | outcome (HaCat [1]) | outcome (KB-3-1) | outcome (NIH3T3 [2]) | outcome (HACAT [3]) inactive [at 17.4 µM] | Potency (C33A) | Potency (CAOV3) | outcome (CASKI) | Potency (Es-2) | Potency (HeLa) | Potency (Hek293T) | Potency (JEG-3) | Potency (OV90)

C=C1C(O)CC2C(C(=O)O)=COC(OC3OC(CO)C(O)C(O)C3OC(=O)/C=C\c3ccc(O)cc3)C12 (stereo not drawn)
inactive: max response (CRL-7250) 0.287% | outcome (HaCat [1]) | max response (KB-3-1) 0.941% | outcome (NIH3T3 [2]) | outcome (HACAT [3]) inactive [at 17.4 µM] | outcome (NIH3T3 [4]) inactive [at 17.4 µM] | Potency (CAOV3) | outcome (CASKI) | Potency (Es-2) | Potency (HeLa) | Potency (Hek293T) | Potency (JEG-3) | Potency (OV90)

CC1(C)CC[C@]2(C(=O)O)CC[C@]3(C)C(=CCC4[C@@]5(C)C[C@@H](O)[C@H](O)[C@@](C)(CO)C5CC[C@]43C)C2C1 (stereo partly drawn)
inactive: outcome (CRL-7250) | outcome (HaCat [1]) | max response (KB-3-1) -4.17% | max response (NIH3T3 [2]) -3.06% | outcome (HACAT [3]) inactive [at 17.4 µM] | Potency (C33A) | Potency (CAOV3) | outcome (CASKI) | Potency (Es-2) | Potency (HeLa) | Potency (Hek293T) | Potency (JEG-3) | Potency (OV90)

CC1(O)CCC2C(C3C1CCC3(C)O)C2(C)C (stereo not drawn)
inactive: max response (CRL-7250) 3.06% | max response (HaCat [1]) 2.93% | max response (KB-3-1) 7.36% | outcome (NIH3T3 [2]) | outcome (NIH3T3 [4]) | Potency (C33A) | Potency (CAOV3) | outcome (CASKI) | Potency (Es-2) | Potency (HeLa) | Potency (Hek293T) | Potency (JEG-3) | Potency (OV90)

CC1(C)CC[C@]2(C(=O)O)CC[C@]3(C)C(=CCC4[C@@]5(C)CC[C@H](O)C(C)(C)C5CC[C@]43C)C2C1 (stereo partly drawn)
inactive: outcome (CRL-7250) | outcome (HaCat [1]) | max response (KB-3-1) 2.08% | max response (NIH3T3 [2]) -3.2% | outcome (HACAT [3]) inactive [at 17.4 µM] | Potency (C33A) | Potency (CAOV3) | outcome (CASKI) | Potency (Es-2) | Potency (HeLa) | Potency (Hek293T) | Potency (JEG-3) | Potency (OV90)

COc1ccc(OC2OC(CO[C@@H]3O[C@@H](C)[C@H](O)[C@@H](O)[C@H]3O)C(O)C(O)C2O)cc1OC (stereo partly drawn)
inactive: max response (CRL-7250) 3.33% | outcome (HaCat [1]) | max response (KB-3-1) 5.53% | outcome (NIH3T3 [2]) | outcome (HACAT [3]) inactive [at 17.4 µM] | outcome (NIH3T3 [4]) inactive [at 17.4 µM] | Potency (C33A) | Potency (CAOV3) | outcome (CASKI) | Potency (Es-2) | Potency (HeLa) | Potency (Hek293T) | Potency (JEG-3) | Potency (OV90)
